Bioassay records (PubChem)
RN4220 kill = kills Staphylococcus aureus RN4220 | S. aureus RN4220 growth, OD600, 16 h | inhibition, % (no concentration beside the values) | 330,000 tested, 0.33% active | AID 1259311; in the data active = inhibition above about 85%;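 note: plate controls were untreated cells for no effect and reference antibiotic for full effect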
BJeLR viability = kills HRASV12-expressing BJeLR cells; BJeLR (HRASV12) viability, CellTiter-Glo ATP luminescence, 48 h; inhibition, % (no concentration beside the values); 300,000 tested, 0.17% active; in the data active = inhibition above about 50%
Sa ugtP lethal = kills S. aureus RN4220 lacking UgtP | 330,000 tested, 0.54% active | AID 1259309 | growth inhibition, % (concentration not given with the values) | S. aureus RN4220 ugtP deletion, OD600 growth, 16 h; in the data active = growth inhibition above about 68%;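 note: plate controls were untreated wells for no effect and antibiotic for full effect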
PfHsp40 rescue = compounds rescuing yeast from Plasmodium falciparum HSP40 toxicity; S. cerevisiae expressing PfHsp40, growth rescue, ATP luminescence; 340,000 tested, 0.68% active; growth rescue, % at 12.5 µM; in the data active = growth rescue above about 28%, passing the limit was not always enough;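 note: yeast W303a lacking pdr1 and pdr3 grown in galactose medium; growth measured after three days at 30 °C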
CCHF vOTU inh = CCHFV vOTU protease inhibition; Pep-AMC fluorescence; inhibition, % at 11.5 µM; 370,000 tested, 0.55% active; AID 651958; in the data active = inhibition above about 30%; note: 0% = vehicle wells with enzyme and 100% = no enzyme wells
Active calls of the source: *; . = no result given. Only some compounds are listed: those with a hit (about 1.6% of all), similar ones and a draw of the others.

SMILES | RN4220 kill | BJeLR viability | Sa ugtP lethal | PfHsp40 rescue | CCHF vOTU inh
CCc1sc(C(=O)Nc2nc(-c3ccccn3)cs2)cc1C | 35.6 | . | 1.1 | 441.1* | .
O=C(NC(=S)Nc1ccc(N2CCOCC2)cc1)c1cccc(Cl)c1 | 4.7 | -6.9 | 92.7* | 3.5 | 1.6
O=C(/C=C/c1ccccc1[N+](=O)[O-])c1ccccc1Br | 30.3 | 3.9 | 12.9 | 59.9* | -4.4
Cc1ccc(S(=O)(=O)NN=Cc2ccc(O)cc2O)cc1[N+](=O)[O-] | 3.0 | . | -1.8 | . | .
COc1ccc2cc(/C=C3\SC(=S)NC3=O)c(N3CCOCC3)nc2c1 | 88.9* | -5.1 | 89.6* | -1.5 | 1.3
Cc1ccccc1C=NNc1ccnc2cc(Cl)ccc12 | 98.4* | . | 99.1* | . | .
COc1cc2c(c3ccccc13)CCCC2=O | . | . | . | 0.1 | -139.7
Cc1c(C(=O)NN=Cc2ccncc2)no[n+]1[O-] | 3.4 | . | 6.6 | . | .
Cc1ccc(OC/C(O)=C(\C#N)c2nc3ccccc3s2)cc1 | 77.5 | 16.2 | 84.0* | 0.0 | -0.3
O=C(NCC(c1cccnc1)N1CCN(c2ccc(F)cc2)CC1)C1CCCCC1 (stereo not drawn) | -0.3 | 3.7 | 10.5 | 69.8* | -8.2
C=CCc1cccc(C=Nc2ccc(Br)cc2)c1O | -1.1 | 11.3 | 5.1 | 0.8 | 1.6
O=C(Nc1nnc(C2CC2)o1)c1ccc(S(=O)(=O)N2CCCc3ccccc32)cc1 | 89.1* | 6.1 | 94.3* | 0.3 | 0.1
C/C(=N\NC(=O)c1ccccc1O)c1c(O)n(C2CCCCC2)c(=O)[nH]c1=O | 0.9 | 5.5 | -8.3 | 79.3* | 23.8
CC(=O)c1ccc(N2CCN(C(=O)c3ccc(-c4ccccc4)cc3)CC2)cc1 | 8.3 | -19.3 | 3.9 | 0.3 | 0.7
Cc1noc(C)c1S(=O)(=O)N(C)CC1Oc2ccc(NC(=O)C3CCCCC3)cc2C(=O)N(C(C)CO)CC1C (stereo not drawn) | 4.6 | . | 0.3 | . | .
CCOC(=O)C1Nc2ccccc2C2C(O)C(O)CC12 (stereo not drawn) | 9.2 | 10.9 | -5.6 | -0.5 | 61.1*
C[C@]12C=CC(=O)C=C1CC[C@@H]1[C@@H]2CC[C@]2(C)C(=O)CC[C@@H]12 | . | . | . | 48.1* | -0.1
CC(C)Nc1cc(C(C)(C)C)nc2c(-c3ccccc3)cnn12 | -13.3 | -5.8 | 67.6 | 2.7 | -12.8
S=C(NCc1ccccc1)NC1CCCc2ccccc21 (stereo not drawn) | -2.1 | -7.2 | 1.9 | 35.8* | 1.2
COc1cccc(C=NNC(C)=O)c1OC/C=C/c1ccccc1 | -5.0 | . | 10.6 | . | .
CCc1ccc(NC(=O)COC(=O)/C=C/c2c(C)nn(C3CCS(=O)(=O)C3)c2Cl)cc1 (stereo not drawn) | 5.6 | 6.0 | 5.2 | 59.3* | 10.3
Cc1ccc(C=NNc2ccnc3cc(Cl)ccc23)c(C)c1 | 99.4* | . | 100.8* | . | .
COc1ccc(OC)c(C(O)=CC(=O)C(=O)Nc2cc(C)cc(C)c2)c1 | 6.5 | . | -2.3 | . | .
Cc1ccc(C(=O)NC(=S)Nc2ccccc2C(F)(F)F)cc1C | -6.4 | -1.2 | 69.5 | 32.1* | 12.6
O=C(Nc1cccc(Cl)c1)c1cc(N=Nc2ccc([N+](=O)[O-])cc2Cl)ccc1O | 94.4* | 0.5 | 99.6* | -0.9 | -0.5
SMILES | RN4220 kill | BJeLR viability | Sa ugtP lethal | PfHsp40 rescue | CCHF vOTU inh
O=C(NN=Cc1ccc(OCC(=O)N2CCCCC2)cc1)c1ccccc1O | 3.8 | . | 1.0 | . | .
Cc1ccc(CN2CCN(N=Cc3ccc(C)s3)CC2)cc1 | -1.6 | . | 19.6 | . | .
Oc1c(Br)cc(-c2ccccc2)cc1Br | 24.0 | . | 8.4 | 579.5* | 15.2
O=C(O)c1ccc(N/N=C/C2=C(N3CCOCC3)C(=C\c3ccccc3)/CC2)cc1 | . | 9.6 | . | 273.4* | 3.0
CCOC(=O)c1ccc(NC(=S)N(Cc2cccnc2)Cc2ccco2)cc1 | -5.3 | 8.4 | -5.7 | 388.7* | -4.3
CC1(C)CC(=O)C(=NNc2ccc(Cl)cc2)CO1 | 10.8 | . | 1.4 | . | .
COC(=O)COc1ccc(C)cc1-n1nc2ccccc2n1 | 4.7 | -3.9 | 3.7 | 43.6* | 4.9
COC(=O)c1cc(NC(=S)Nc2cc(Cl)cc(Cl)c2)cc(C(=O)OC)c1 | 99.2* | -1.6 | 99.3* | 0.2 | 1.3
O=C(Nc1ccccc1)c1nnsc1S(=O)c1ccc(Cl)cc1 (stereo not drawn) | 100.3* | -14.0 | 100.5* | 10.9 | -3.1
CC(C)OC(=O)c1cc(NC(=S)Nc2ccc([N+](=O)[O-])cc2)cc(C(=O)OC(C)C)c1 | 100.0* | -4.7 | 99.9* | -0.1 | 16.0
Cc1ccc(C)c(NC(=O)CN(C)C(=O)c2cc(C3CC3)nn2-c2ccccc2)c1 | 2.0 | . | 1.5 | -0.1 | 12.5
COC(=O)c1cccc(NC(=S)Nc2cccc(Cl)c2C)c1 | 0.1 | -0.6 | -4.9 | 0.8 | 0.2
C(=N\NC1=Nc2cccc3cccc1c23)/c1ccccn1 | . | -0.8 | . | 326.9* | 6.7
O=C1COc2ccc(S(=O)(=O)CCC(=O)N3CCN(c4cccc(Cl)c4)CC3)cc2N1 | 1.7 | -4.7 | -1.5 | -0.9 | -2.8
O=C(c1nnsc1S(=O)c1ccc(Cl)cc1)N1CCOCC1 (stereo not drawn) | 95.4* | -4.0 | 100.5* | 143.1* | 4.4
CCOC(=O)C1Oc2ccccc2C(c2ccc(C)cc2)=C1C(=O)OC (stereo not drawn) | -0.2 | . | 95.4* | 0.9 | 5.8
COC(=O)c1cc(COc2ccc3c4c(c(=O)oc3c2)CCCC4)c(C)o1 | 3.2 | 4.3 | 1.2 | -2.5 | -24.7
O=C(Nc1cccc(C(F)(F)F)c1)c1cccnc1N1CCN(c2ccccc2)CC1 | -9.7 | -2.7 | 92.1* | -0.2 | -2.7
Cc1cccc(C2CC(c3ccccc3)Nc3nc(N)nn32)c1 (stereo not drawn) | 2.8 | -6.0 | 8.3 | 48.2* | -3.7
Nc1ccc2c3c(cccc13)-c1ccccc1-2 | 70.8 | . | 85.1* | 0.4 | 8.5
COc1ccc2ccccc2c1C=NNC(=O)c1cccc(C)c1 | 0.2 | . | 6.2 | . | .
N#Cc1c(-c2ccccc2)nc(SCC(=O)N2c3ccccc3Sc3ccccc32)[nH]c1=O | -2.1 | 2.0 | 24.4 | 6.0 | 32.6*
CC(C)(C)c1cc(-c2nc(N)nc(N)n2)c(O)c(C(C)(C)C)c1 | 29.6 | . | 83.4 | 225.4* | 4.4
Cc1csc(N/N=C/c2ccc([N+](=O)[O-])cc2)n1 | . | 13.6 | . | -0.9 | 5.7
COCCn1c(SCC(=O)Nc2cc(C)nn2-c2ccccc2)nnc1-c1ccncc1 | 3.7 | -1.9 | 2.0 | 0.3 | 22.6
Oc1c(Br)cc(Br)cc1Br | 18.4 | . | 16.6 | -2.1 | 6.1
Cc1c(Cc2ccccc2)c(NCCN(C)C)n2c(nc3ccccc32)c1C#N | 2.5 | 21.5 | 9.4 | 170.6* | -1.1
CC(=O)NC1=C(Nc2ccc(N(C)C)cc2)C(=O)c2ccccc2C1=O | . | 18.5 | . | 3.3 | 24.5
CCCCCCCCCC(=O)N1CCN(c2cc3c(cc2F)c(=O)c(C(=O)O)cn3CC)CC1 | -0.9 | -0.1 | 11.5 | -1.8 | -19.4
